Here are results for 19 molecules from PubChem BioAssay.

Each structure is given as a SMILES string. Values joined by “and” are separate entries in the source; they are usually repeats but may differ in a detail not shown here. Equal entries are not always repeated. For some assays here: Results with a measured potency or affinity are listed apart. A structure can be active in one record and inactive in another. Active and inactive are the calls of the source. Unless noted, how the calls were made is not given here.

Broadly, the inhibition is the relative decrease from the control value, in per cent.

Assay [1] can be described thus: antimalarial activity against Dd2 strain (AID 2302;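 active means growth inhibition above 50% at the single 2 µM test dose, taken to imply half-maximal potency below 2 µM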;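 further: 0% = DMSO untreated growth and 100% = chloroquine plus artemisinin killed control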). Particulars: P. falciparum Dd2 in RBCs, LDH growth readout, 72 h; at 2 µM; stronger effect = higher value.
A short description of assay [2]: human hepatoma cell viability loss – ATP luminescence, cytotoxicity control for P. falciparum antimalarial project, primary screen (AID 2303;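 active means inhibition above 50%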;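 further: 0% = DMSO wells and 100% = digitonin-killed cells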). As to conditions: HepG2 viability, 24-48 h, at 10 µM, stronger effect = higher value.
Assay [3] concerns the target L-lactate dehydrogenase (Plasmodium falciparum (isolate CDC / Honduras)) (UniProt Q27743). Briefly: PfLDH activity inhibition – cell lysate, 3D7 strain, counter-screen for P. falciparum growth inhibition project (AID 2304).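 Further: 0% = vehicle and 100% = reference inhibitor.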 Particulars: P. falciparum 3D7 crude extract, LDH APAD/NBT absorbance; at 2 µM; stronger effect = higher value. (The purpose of a counterscreen is to sort out artefacts and off-target activity.)

Assay [4] can be described thus: inhibition of 3D7 malaria parasite growth – strain 3D7 (AID 2306).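 Further: 0% = DMSO wells and 100% = chloroquine plus artemisinin control wells.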 Particulars: P. falciparum 3D7 erythrocytic growth, LDH absorbance, 72 h; at 2 µM; stronger effect = higher value.
For assay [5], the target named is Calcium-dependent protein kinase 1 (Plasmodium falciparum (isolate 3D7)) (UniProt P62344). Briefly: PfCDPK1 kinase inhibitors, biochemical, TCAMS library (AID 1159585; cut-off not given, nearly all actives have IC50 up to about 0.98 µM;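 further: inhibitors leave more ATP so luminescence rises with inhibition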). As to conditions: recombinant PfCDPK1, Kinase-Glo ATP depletion luminescence. Background: Kinase-Glo reads ATP consumption through a luciferase reaction.
Chain of Calcium-dependent protein kinase 1 (Plasmodium falciparum (isolate 3D7)) (P62344 whole entry, looked up): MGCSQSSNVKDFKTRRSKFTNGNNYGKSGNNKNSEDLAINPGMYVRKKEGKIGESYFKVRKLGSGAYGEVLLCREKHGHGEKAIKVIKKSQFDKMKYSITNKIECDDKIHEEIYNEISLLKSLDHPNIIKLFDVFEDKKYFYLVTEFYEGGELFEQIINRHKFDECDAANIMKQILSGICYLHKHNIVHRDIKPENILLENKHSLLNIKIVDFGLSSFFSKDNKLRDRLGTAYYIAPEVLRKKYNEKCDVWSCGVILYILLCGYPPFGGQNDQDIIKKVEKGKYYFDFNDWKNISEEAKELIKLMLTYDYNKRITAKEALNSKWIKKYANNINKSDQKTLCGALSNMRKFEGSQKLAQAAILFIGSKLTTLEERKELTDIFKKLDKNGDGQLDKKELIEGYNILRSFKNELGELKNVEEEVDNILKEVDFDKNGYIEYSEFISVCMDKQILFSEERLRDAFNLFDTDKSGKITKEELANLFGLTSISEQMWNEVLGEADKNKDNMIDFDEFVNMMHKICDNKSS
In assay [6] the target is Plasmodium falciparum protein kinase 6 (PK6, PF3D7_1337100) (UniProt Q8IDW1). Kind of assay: PfPK6 kinase inhibitors, biochemical, TCAMS library (AID 1159586). Particulars: recombinant PfPK6, Kinase-Glo ATP depletion luminescence.
Chain of Plasmodium falciparum protein kinase 6 (PK6, PF3D7_1337100) (Q8IDW1 1-305): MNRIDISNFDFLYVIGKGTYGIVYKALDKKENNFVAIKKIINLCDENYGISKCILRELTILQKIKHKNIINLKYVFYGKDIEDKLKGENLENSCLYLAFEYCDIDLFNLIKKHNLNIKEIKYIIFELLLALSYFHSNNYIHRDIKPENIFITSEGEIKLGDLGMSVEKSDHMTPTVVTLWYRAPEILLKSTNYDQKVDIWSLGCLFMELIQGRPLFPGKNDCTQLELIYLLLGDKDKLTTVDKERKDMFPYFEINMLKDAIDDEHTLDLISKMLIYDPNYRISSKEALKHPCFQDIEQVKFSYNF
In assay [7] the target is Protein kinase 7 (PK7), Plasmodium falciparum 3D7 (PF3D7_0213400) (UniProt Q7YTF7). Briefly: inhibition of Plasmodium PK7 catalytic activity – biochemical, TCAMS antimalarial set, Kinase-Glo luminescence (AID 1159587). Particulars: recombinant PfPK7, Kinase-Glo ATP depletion luminescence.
Chain of Protein kinase 7 (PK7), Plasmodium falciparum 3D7 (PF3D7_0213400) (Q7YTF7 1-343): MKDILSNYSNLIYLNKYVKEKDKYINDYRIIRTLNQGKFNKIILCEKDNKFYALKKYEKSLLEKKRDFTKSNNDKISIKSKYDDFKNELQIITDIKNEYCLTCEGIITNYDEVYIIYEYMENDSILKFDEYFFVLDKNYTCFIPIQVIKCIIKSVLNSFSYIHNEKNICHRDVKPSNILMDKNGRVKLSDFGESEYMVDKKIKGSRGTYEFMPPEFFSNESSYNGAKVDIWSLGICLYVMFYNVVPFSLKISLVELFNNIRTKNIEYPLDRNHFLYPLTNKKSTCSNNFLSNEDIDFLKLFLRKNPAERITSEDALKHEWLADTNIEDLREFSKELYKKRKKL
Assay [8] addresses Calcium-dependent protein kinase 4 (Plasmodium falciparum (isolate 3D7)) (UniProt Q8IBS5). Briefly: PfCDPK4 kinase inhibitors, biochemical, TCAMS library (AID 1159588; cut-off not given, nearly all actives have IC50 up to about 0.91 µM). Particulars: recombinant PfCDPK4, Kinase-Glo ATP depletion luminescence.

Chain of Calcium-dependent protein kinase 4 (Plasmodium falciparum (isolate 3D7)) (Q8IBS5 whole entry, looked up): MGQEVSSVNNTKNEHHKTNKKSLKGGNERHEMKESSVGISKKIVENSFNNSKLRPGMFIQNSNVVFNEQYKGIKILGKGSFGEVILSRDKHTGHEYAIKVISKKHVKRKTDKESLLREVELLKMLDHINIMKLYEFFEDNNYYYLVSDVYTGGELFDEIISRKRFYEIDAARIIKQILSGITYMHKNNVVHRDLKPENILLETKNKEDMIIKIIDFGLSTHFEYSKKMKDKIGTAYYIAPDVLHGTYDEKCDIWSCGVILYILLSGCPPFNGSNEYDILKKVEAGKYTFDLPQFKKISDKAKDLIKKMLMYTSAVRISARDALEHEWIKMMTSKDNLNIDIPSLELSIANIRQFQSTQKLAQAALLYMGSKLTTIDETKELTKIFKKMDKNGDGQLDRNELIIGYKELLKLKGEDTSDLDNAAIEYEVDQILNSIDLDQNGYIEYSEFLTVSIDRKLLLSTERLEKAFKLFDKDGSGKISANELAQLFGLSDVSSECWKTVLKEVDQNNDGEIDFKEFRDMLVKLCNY
Chain of L-lactate dehydrogenase (Plasmodium falciparum (isolate CDC / Honduras)) (Q27743 whole entry, looked up): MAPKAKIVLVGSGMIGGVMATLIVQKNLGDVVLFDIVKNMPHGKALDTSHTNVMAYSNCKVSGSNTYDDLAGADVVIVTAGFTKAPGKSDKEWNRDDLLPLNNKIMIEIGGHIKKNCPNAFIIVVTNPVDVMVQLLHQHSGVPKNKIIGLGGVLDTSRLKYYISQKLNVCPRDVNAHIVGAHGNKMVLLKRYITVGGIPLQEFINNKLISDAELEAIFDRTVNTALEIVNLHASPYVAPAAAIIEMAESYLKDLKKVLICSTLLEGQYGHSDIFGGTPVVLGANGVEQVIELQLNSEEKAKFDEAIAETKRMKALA

Take `CC(C)CNCc1cccc(-c2cccc(CN(C(=O)c3cccs3)C3CCN(Cc4ccccc4)CC3)c2)c1`: the results for the growth inhibition in assay [1] and in assay [4] were 36% (inactive) and 90% (active), respectively. Further, the inhibition in assay [2] was 14% (inactive); in assay [3], -4% (inactive). The result in assay [5], in assay [6], in assay [7] and in assay [8] was inactive.

For `O=C(NC1CCC(CN2CCC(c3c[nH]c4ccccc34)CC2)CC1)c1[nH]c(=O)[nH]c(=O)c1F` (configuration not stated), the growth inhibition was 59% (active) in assay [1] and 99% (active) in assay [4]. Also, the inhibition in assay [2] was 5% (inactive); in assay [3], -2% (inactive). The outcome in assay [5], in assay [6], in assay [7] and in assay [8] was inactive.

`COC(=O)/C=C/c1ccc(CC(C)NCC(O)c2cccc(Br)c2)cc1` (configuration not stated): the growth inhibition is 93% (active) in assay [1] and 97% (active) in assay [4]. The inhibition is 2% (inactive) in assay [2] and 5% (inactive) in assay [3]. Further, the result in assay [5], in assay [6], in assay [7] and in assay [8] was inactive.

Take `O=C(/C=C/c1ccc(Cl)c(Cl)c1)N1CCC(CN2CCC(c3c[nH]c4cc(C(F)(F)F)ccc34)CC2)CC1`: the growth inhibition is 38% (inactive) in assay [1] and 99% (active) in assay [4]. The inhibition is 6% (inactive) in assay [2] and -5% (inactive) in assay [3]. Further, the outcome in assay [5], in assay [6], in assay [7] and in assay [8] was inactive.

Take `CC[C@H]1CN2CC[C@@H]1C[C@H]2[C@H](O)c1cc(-c2c(C)noc2C)nc2ccc(OC)cc12`: the growth inhibition in assay [1] is 98% (active); in assay [4], 100% (active). Besides, the results for the inhibition in assay [2] and in assay [3] were 4% (inactive) and -1% (inactive), respectively. Also, the outcome in assay [5], in assay [6], in assay [7] and in assay [8] was inactive.

For the molecule `CC(=O)C1(c2ccccc2)CCN(CCC2(c3ccc(Cl)c(Cl)c3)CN(C(=O)c3cccc(Cl)c3)CCO2)CC1` (configuration not stated), the growth inhibition is 61% (active) in assay [1] and 90% (active) in assay [4]. Further, the inhibition in assay [2] was 37% (inactive); in assay [3] it was -3% (inactive). Further, the outcome in assay [5], in assay [6], in assay [7] and in assay [8] was inactive.

Turning to `CO[C@@H]1C[C@@H](C(=O)Nc2ccccc2)N(c2ccc(C#N)c3ccccc23)C1`, the growth inhibition in assay [1] was 100% (active); in assay [4] it was 98% (active). Moreover, the inhibition is 7% (inactive) in assay [2] and 6% (inactive) in assay [3]. In addition, the outcome in assay [5], in assay [6], in assay [7] and in assay [8] was inactive.

In the case of `CCc1ccc(CN2CCC(CN(C(=O)c3ccccc3)c3ccc(Cl)cc3)CC2)cc1`, the growth inhibition is 95% (active) in assay [1] and 96% (active) in assay [4]. The inhibition is 12% (inactive) in assay [2] and -4% (inactive) in assay [3]. For the same molecule, the result in assay [5], in assay [6], in assay [7] and in assay [8] was inactive.

In the case of `c1ccc2c(NCCCCCCNc3c4c(nc5ccccc35)CCCC4)c3c(nc2c1)CCCC3`, the growth inhibition in assay [1] was 51% (active); in assay [4] it was 100% (active). Besides, the inhibition is 90% (active) in assay [2] and 3% (inactive) in assay [3]. Further, the outcome in assay [5], in assay [6], in assay [7] and in assay [8] was inactive.

Regarding `CC(=O)N(Cc1ccccc1-c1cccc(CNCCc2ccccc2)c1)C1CCN(Cc2ccccc2)CC1`, the growth inhibition in assay [1] was 30% (inactive); in assay [4] it was 89% (active). Besides, the inhibition was 19% (inactive) in assay [2] and 0% (inactive) in assay [3]. Moreover, the outcome in assay [5], in assay [6], in assay [7] and in assay [8] was inactive.

With `CC[C@H]1CN2CC[C@H]1C[C@H]2[C@H](O)c1cc(N2CCCC(CO)C2)nc2ccc(OC)cc12` (some centres not stated), the growth inhibition was 99% (active) in assay [1] and 100% (active) in assay [4]. The inhibition in assay [2] is 11% (inactive); in assay [3] it was 2% (inactive). Further, the result in assay [5], in assay [6], in assay [7] and in assay [8] was inactive.

With `O=C(/C=C/c1ccccc1Cl)NC1CCC(CN2CCC(c3c[nH]c4ccccc34)CC2)CC1` (configuration not stated), the growth inhibition in assay [1] was 35% (inactive) and 51% (active); in assay [4], 99% (active) and 100% (active). Also, the inhibition is 33% (inactive) and 41% (inactive) in assay [2]; -2% (inactive) and 3% (inactive) in assay [3]. In addition, the outcome in assay [5], in assay [6], in assay [7] and in assay [8] was inactive.

Turning to `NC(=NCCCCCCN=C(N)/N=C(\N)c1ccc(Cl)cc1)/N=C(\N)c1ccc(Cl)cc1`, the growth inhibition in assay [1] is 99% (active); in assay [4] it was 98% (active). Also, the values for the inhibition in assay [2] and in assay [3] were 10% (inactive) and -9% (inactive), respectively. The outcome in assay [5], in assay [6], in assay [7] and in assay [8] was inactive.

Take `O=C(/C=C/c1ccc(Cl)c(Cl)c1)NCc1ccc(CN2CCC(c3c[nH]c4ccccc34)CC2)cc1`: the values for the growth inhibition in assay [1] and in assay [4] were 86% (active) and 101% (active), respectively. Moreover, the inhibition in assay [2] is 59% (active); in assay [3], -2% (inactive). Besides, the outcome in assay [5], in assay [6], in assay [7] and in assay [8] was inactive.

As to `CC[C@H]1CN2CC[C@H]1C[C@H]2[C@H](O)c1ccnc2ccc(OC)cc12`, the growth inhibition is 62% (active) in assay [1] and 100% (active) in assay [4]. The inhibition in assay [2] is -8% (inactive); in assay [3] it was -4% (inactive). In addition, the result in assay [5], in assay [6], in assay [7] and in assay [8] was inactive.

On to `O=C(c1cc(C(=O)NCc2ccc(Cl)cc2)c(=O)n(Cc2ccc(Cl)cc2)c1)c1cc(F)ccc1O`, for which the growth inhibition was 2% (inactive) in assay [1] and 93% (active) in assay [4]. The values for the inhibition in assay [2] and in assay [3] were 7% (inactive) and -2% (inactive), respectively. Moreover, the outcome in assay [5], in assay [6], in assay [7] and in assay [8] was inactive.

Turning to `CC(Cc1ccc(OCc2ccccc2)cc1)NCC(O)c1cccc(Cl)c1` (configuration not stated), the growth inhibition in assay [1] and in assay [4] was 99% (active) in each case. Moreover, the inhibition in assay [2] is 50% (active); in assay [3], 5% (inactive). Moreover, the result in assay [5], in assay [6], in assay [7] and in assay [8] was inactive.

For `CN(c1cc(NC(=O)c2cccs2)ccn1)C1CCN(Cc2cccc(F)c2)CC1`, the values for the growth inhibition in assay [1] and in assay [4] were 95% (active) and 94% (active), respectively. Also, the inhibition in assay [2] was -1% (inactive); in assay [3] it was 4% (inactive). Further, the outcome in assay [5], in assay [6], in assay [7] and in assay [8] was inactive.

For the molecule `CC(C)CNCc1cccc(-c2cccc(CN(C(=O)Nc3ccccc3)C3CCN(Cc4ccccc4)CC3)c2)c1`, the results for the growth inhibition in assay [1] and in assay [4] were 89% (active) and 102% (active), respectively. The inhibition was 31% (inactive) in assay [2] and 3% (inactive) in assay [3]. For the same molecule, the outcome in assay [5], in assay [6], in assay [7] and in assay [8] was inactive.
